This note sets out measurements from the supplement of paper PMC13094657.

SMILES strings stand for the structures. Structures can show the parent of a compound that is named as a salt. ± gives the standard deviation of the averaged measurements.

The subject of assay [1] is MDA-MB-231. The experiment in a line: cell viability relative to vehicle unstimulated control (fraction); higher = more viable cells. Conditions: pre-treatment time: 18 h then 24 h IFNg/TNF.
The subject of assay [2] is MDA-MB-231. Description: kynurenine production, fold change vs DMSO IFNg/TNF control; higher = more kynurenine produced (less inhibition). To be noted: pre-treatment time: 18 h then 24 h IFNg/TNF. In outline: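 MDA-MB-231 cells were seeded in 96-well plates at 7 × 10^4/well and, 24 h later, pre-treated for 18 h with each natural product in 0.1% DMSO. They were then stimulated for 24 h at 37°C with IFNγ (1 U/ml) and TNF (6.25 ng/ml). Supernatants were treated with trichloroacetic acid and p-dimethylaminobenzaldehyde and read at 492 nm against 0–100 μM standards. Kynurenine production is expressed as fold change over cytokine-stimulated vehicle wells on the same plate and, in the first screening round, averaged across duplicate plates.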
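Wherever cell viability relative to vehicle unstimulated control is given: viability of the cells left after supernatant collection, read with Deep Blue dye added for 4 h, as absorbance at 570 nm minus 600 nm.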

For `C[C@H]1[C@H](C)CC[C@]2(C(=O)O[C@@H]3O[C@H](CO[C@@H]4O[C@H](CO)[C@@H](O[C@@H]5O[C@@H](C)[C@H](O)[C@@H](O)[C@H]5O)[C@H](O)[C@H]4O)[C@@H](O)[C@H](O)[C@H]3O)CC[C@]3(C)C(=CC[C@@H]4[C@@]5(C)C[C@@H](O)[C@H](O)[C@@](C)(CO)[C@@H]5[C@H](O)C[C@]43C)[C@H]12` [Madecassoside] (compound dose: 10 uM), in assay [1], the cell viability was found to be 1.03 ± 0.042. Further, the kynurenine production in assay [2] was 0.817 ± 0.099.
In the same order, the values of `COc1ccc2c3c1O[C@H]1C[C@@H](O)C=C[C@@]31CCN(C)C2` [Galantamine hydrobromide] (compound dose: 10 uM) are 1.04 and 0.792 ± 0.067.
On to `CC1(C)CCC[C@](C)([C@H]2CC[C@]3(C)[C@@H]2[C@H](O)C[C@@H]2[C@@]4(C)CC[C@H](O)C(C)(C)[C@@H]4[C@@H](O)C[C@]23C)O1` [Panaxatriol] (compound dose: 10 uM), for which the cell viability in assay [1] was 0.926 ± 0.025. In addition, the kynurenine production in assay [2] was 0.846 ± 0.073.
In the same order, the values of `CC(C)=CCC[C@](C)(O)[C@H]1CC[C@]2(C)[C@@H]1[C@H](O)C[C@@H]1[C@@]3(C)CC[C@H](O[C@@H]4O[C@H](CO)[C@@H](O)[C@H](O)[C@H]4O[C@@H]4O[C@H](CO)[C@@H](O)[C@H](O)[C@H]4O)C(C)(C)[C@@H]3CC[C@]12C` [20(S)-Ginsenoside Rg3] (compound dose: 10 uM) are 1 ± 0.046 and 0.969 ± 0.28.
In the same order, the values of `CC1(C(=O)O)CCC2(C)CCC3(C)C(=CC(=O)C4C5(C)CCC(O)C(C)(C)C5CCC43C)C2C1` (stereo not drawn) [18β-Glycyrrhetinic acid] (compound dose: 10 uM) are 1.02 ± 0.17 and 1.09 ± 0.18.
In the same order, the values of `CC(=O)OC/C1=C/[C@H]2[C@@H](OC(=O)/C=C/c3ccccc3)[C@@H](C)C[C@]2(OC(C)=O)C(=O)/C(C)=C/[C@@H]2[C@H](CC1)C2(C)C` [Euphorbia factor L7a] (compound dose: 10 uM) are 1.086 ± 0.0038 and 0.948 ± 0.035.
Consider `CC1=CCC(C(C)C)=CC1` [γ-Terpinene] (compound dose: 10 uM), for which, in assay [1], the cell viability came to 1.07 ± 0.036. In addition, the kynurenine production in assay [2] was found to be 0.75 ± 0.53.
As for `C=C1C(=O)[C@]23[C@H](O)[C@H]1CC[C@H]2[C@@]12CO[C@]3(O)[C@@H](O)[C@@H]1C(C)(C)CC[C@@H]2O` [Oridonin] (compound dose: 10 uM), in assay [1], the cell viability amounted to 0.917 ± 0.017. The kynurenine production in assay [2] is 0.73 ± 0.054.
In the case of `C[C@H]1[C@H](C)CC[C@]2(C(=O)O)CC[C@]3(C)C(=CC[C@@H]4[C@@]5(C)CC[C@H](O)C(C)(C)[C@@H]5CC[C@]43C)[C@H]12` [3-Epiursolic Acid] (compound dose: 10 uM), the cell viability in assay [1] is 1.02 ± 0.045. For the same compound, in assay [2], the kynurenine production came out at 0.649 ± 0.08.
In the same order, the values of `C/C(=C\C(=O)CC(C)C(=O)O)[C@H]1C[C@H](O)[C@@]2(C)C3=C(C(=O)C[C@]12C)[C@@]1(C)CCC(=O)C(C)(C)[C@@H]1C[C@@H]3O` (stereo not given in full) [Ganoderenic acid A] (compound dose: 10 uM) are 1.03 ± 0.068 and 0.817 ± 0.31.
In the same order, the values of `CC1=CC[C@@H](C(C)(C)O)CC1` [α-Terpineol] (compound dose: 10 uM) are 1.02 ± 0.059 and 0.896 ± 0.0054.
In the same order, the values of `CC(C)=CCC/C(C)=C/CC/C(C)=C/CO` [Farnesol] (compound dose: 10 uM) are 0.994 ± 0.062 and 0.939 ± 0.2.
As for `O=C1C[C@@H](c2ccc(O)cc2)Oc2cc(O)cc(O)c21` [Naringenin] (compound dose: 10 uM), the cell viability in assay [1] was 0.921 ± 0.013. Besides, the kynurenine production in assay [2] was found to be 0.772 ± 0.011.
In the same order, the values of `CC12CCC(CC1)C(C)(C)O2` [1,8-cineole] (compound dose: 10 uM) are 0.978 ± 0.067 and 0.913 ± 0.074.
As to `COC(=O)c1cccnc1` [Methyl nicotinate] (compound dose: 10 uM), in assay [1], the cell viability turned out to be 0.974 ± 0.037. Besides, the kynurenine production in assay [2] came to 0.874 ± 0.23.
In the same order, the values of `CC1(C)C[C@@H](O)[C@]2(C)CC[C@]3(C)C(=CC[C@@H]4[C@@]5(C)CC[C@H](O)[C@](C)(CO)[C@@H]5CC[C@]43C)[C@@H]2C1` [Soyasapogenol B] (compound dose: 10 uM) are 1.02 ± 0.018 and 0.744 ± 0.025.
In the same order, the values of `C=C1CCC[C@]2(C)C=C3OC(=O)C(C)=C3C[C@@H]12` [Atractylenolide I] (compound dose: 10 uM) are 0.983 ± 0.028 and 0.853 ± 0.2.
For `CC(C)=CCC[C@](C)(O)[C@H]1CC[C@]2(C)[C@@H]1[C@H](O)C[C@@H]1[C@@]3(C)CC[C@H](O)C(C)(C)[C@@H]3[C@@H](O[C@@H]3O[C@H](CO)[C@@H](O)[C@H](O)[C@H]3O[C@@H]3O[C@H](CO)[C@@H](O)[C@H](O)[C@H]3O)C[C@]12C` [Ginsenoside Rf] (compound dose: 10 uM), the cell viability in assay [1] was 0.9642 ± 0.0068. Moreover, the kynurenine production in assay [2] was found to be 0.749 ± 0.17.
As for `C[C@H]1O[C@@H](Oc2ccc(COC(=O)CC(O)(CC(=O)OCc3ccc(O[C@@H]4O[C@H](CO)[C@@H](O)[C@H](O)[C@H]4O)cc3)C(=O)Oc3ccc(O[C@H]4O[C@H](CO)[C@@H](O)[C@H](O)[C@H]4O)cc3)cc2)[C@H](O)[C@@H](O)[C@@H]1O` (stereo not given in full) [Parishin] (compound dose: 10 uM), in assay [1], the cell viability was 0.985 ± 0.054. In addition, in assay [2], the kynurenine production came to 0.792 ± 0.13.
In the same order, the values of `C=C1C[C@@]23CC[C@H]4[C@@](C)(CCC[C@@]4(C)C(=O)O[C@@H]4O[C@H](CO)[C@@H](O)[C@H](O)[C@H]4O[C@@H]4O[C@H](CO)[C@@H](O)[C@H](O)[C@H]4O)[C@@H]2CC[C@]1(O[C@@H]1O[C@H](CO)[C@@H](O)[C@H](O[C@@H]2O[C@H](CO)[C@@H](O)[C@H](O)[C@H]2O)[C@H]1O[C@@H]1O[C@H](CO)[C@@H](O)[C@H](O)[C@H]1O)C3` [Rebaudioside D] (compound dose: 10 uM) are 0.931 ± 0.038 and 0.9927 ± 0.0066.
